Results taken from PubChem BioAssay (NCI).
About 83,000 compounds went through this panel and 20% of them were active in at least one assay; those are over-represented in the sample as a whole.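 In brief: 96-well plates, 48 h treatment, single concentration, percent growth endpoint.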 Values without a mark were called inactive. Calls of active or inactive are those of the source. How the source made its calls: active means growth percent below 10; inactive means the rest.

Test system: SF-268 CNS
Assay: NCI-60 one-dose screen, 48 h (100 = growth as untreated, 0 = no growth, -100 = all killed)
Conditions: 10 µM unless noted

Row | SMILES | growth
1 | CC(=O)O[C@H]1C(=O)[C@@]2(C)C([C@H](OC(=O)c3ccccc3)[C@]3(O)C[C@H](OC(=O)[C@H](O)[C@@H](NC(=O)c4ccccc4)c4ccccc4)C(C)=C1C3(C)C)[C@]1(OC(C)=O)CO[C@@H]1C[C@@H]2O (some centres not stated) | 30.2%
2 | CCCCCCCC/C=C/CCCCCCCC1=NC(C)(C)CN1CC(C)O (configuration not stated) | 55.5%
3 | COc1cc(C2NC(c3ccc(Cl)cc3)C(C)C(=NC(=O)c3cnccn3)C2C)cc(OC)c1OC (configuration not stated) | 97.2%
4 | C[C@@H]1CC[C@H]2[C@@H](C)C(O)O[C@@H]3O[C@]4(C)CC[C@@H]1[C@]32OO4 (some centres not stated) | 52.7%
5 | C/C(=C\CCc1ccsc1)CC/C=C(\C)CCCN1CCN(CCO)CC1 | 71.7%
6 | CN1COc2ccc3ccccc3c2C1 | 100%
7 | COc1ccc(-c2cnnn2-c2cc(OC)c3c(c2)OCO3)cc1 | 29.9%
8 | Nc1c2ccccc2nc2ccccc12 (tested in a mixture with another compound) | 19.2%
9 | CCOC(=O)C1=C(C)N2C(=NC3=C(CCC/C3=C\c3ccc(Cl)cc3)C2c2ccc(Cl)cc2)S1 (configuration not stated) | 34.7%
10 | C=C(C)[C@H]1CC/C(C)=C/CC[C@]2(C)O[C@H]2CC/C(C=O)=C\C1O (some centres not stated) | 106%
11 | CCN(CC)CCCCNc1c2ccccc2[n+](C)c2c1[nH]c1ccccc12 | -16.2% (active)
12 | Cn1cc(-c2csc(-c3c[nH]c4ncccc34)n2)c2cc(F)cnc21 | 91.7%
13 | Nc1ccccc1-c1ccc([N+](=O)[O-])cc1 | 49.4%
14 | Cc1ccc(NC(=O)Nc2ccc(-c3cccnc3)cc2N2CCC(CO)CC2)cc1 | 36.5%
15 | NNC(=O)C1CC2c3ccccc3C1c1ccccc12 (configuration not stated) | 98.7%
16 | O=C(OC[C@H]1O[C@H](OC(=O)c2cc(O)c(O)c(OC(=O)c3cc(O)c(O)c(O)c3)c2)[C@H](OC(=O)c2cc(O)c(O)c(OC(=O)c3cc(O)c(O)c(O)c3)c2)[C@@H](OC(=O)c2cc(O)c(O)c(OC(=O)c3cc(O)c(O)c(O)c3)c2)[C@@H]1OC(=O)c1cc(O)c(O)c(OC(=O)c2cc(O)c(O)c(O)c2)c1)c1cc(O)c(O)c(OC(=O)c2cc(O)c(O)c(O)c2)c1 | 27.2%
17 | NS(=O)(=O)c1ccc(NC2=C(Cl)C(=O)c3ccccc3C2=O)cc1 | 118%
18 | CCOC(=O)C1=C(COCCN)NC(C)=C(C(=O)OC)C1c1ccccc1Cl (configuration not stated) | 87%

Row | SMILES | growth
19 | Cc1cc2c(C#N)n3c(c2cc1C)C(=O)C(c1ccccc1)Oc1ccccc1-3 (configuration not stated) | 35.1%
20 | CN(C)c1nc(N)nc(Cn2c(-c3nonc3N)nc3ccccc32)n1 | 101%
21 | COC(=O)[C@]1(C(C)C)N[C@H](c2cn(-c3ccccc3)nc2-c2ccccc2)[C@@H]2C(=O)N(c3ccc(Cl)cc3)C(=O)[C@@H]21 | 90.8%
22 | CCOC(=O)/C(=C/c1ccccc1)C(=O)c1ccccc1 | 62%
23 | Cn1cnc([N+](=O)[O-])c1S(=O)(=O)Oc1ccc(Cl)cc1 | 93%
24 | O=C(/C=C/c1ccccc1Cl)c1ccc(O)cc1 | 53.7%
25 | O=C(Cc1ccccn1)C(F)(F)C(F)(F)C(F)(F)F | 125%
26 | Cn1c(=O)c2nc(SCc3ccccc3)n(C)c2n(C)c1=O | 106%
27 | COc1ccc2c(c1)nc(N)c1c3ccccc3cn21 | 81%
28 | O=C(/C(=C/c1cccc([N+](=O)[O-])c1)c1ccccc1)c1ccccc1 | 34.4%
29 | CCCCCCCC/C=C\CCCCCCCCOc1ccccc1CC(=O)NCC[N+]1(C)CCCC1 | 69.1%
30 | O=C(C(=O)N1CCCCC1)c1ccc(OC2OC(CO)C(O)C(O)C2O)cc1 (configuration not stated) | 105%
31 | O=NC1CC=CCC1c1ccccc1 (configuration not stated) | 104%
32 | CCC(C)(C)C(=O)O[C@H]1C[C@@H](C)C=C2C=C[C@H](C)[C@H](CC[C@@H]3C[C@@H](O)CC(=O)O3)[C@H]21 | 33.2%
33 | C[C@]12CC[C@@H]3c4ccc(O)cc4CC[C@H]3[C@@H]1CC[C@@H]2NS(=O)(=O)c1cccc(Br)c1 | 59.7%
34 | NC(=O)NN=C(C1CC1)C1CC1 | 102%
35 | CCC1=C(c2ccc(OC)cc2)C(C)(C)Oc2c1ccc(O)c2CN1CCCC1 | 54.3%
36 | CN(C)c1ccc(/C=C\c2ccnc3ccccc23)cc1 | 92.1%

Test system: SF-295 CNS
Assay: as above
Conditions: 10 µM unless noted

Row | SMILES | growth
37 | CC(=O)O[C@H]1C(=O)[C@@]2(C)C([C@H](OC(=O)c3ccccc3)[C@]3(O)C[C@H](OC(=O)[C@H](O)[C@@H](NC(=O)c4ccccc4)c4ccccc4)C(C)=C1C3(C)C)[C@]1(OC(C)=O)CO[C@@H]1C[C@@H]2O (some centres not stated) | -8.51% (active)
38 | CCCCCCCC/C=C/CCCCCCCC1=NC(C)(C)CN1CC(C)O (configuration not stated) | 32.4%
39 | COc1cc(C2NC(c3ccc(Cl)cc3)C(C)C(=NC(=O)c3cnccn3)C2C)cc(OC)c1OC (configuration not stated) | 106%
40 | C[C@@H]1CC[C@H]2[C@@H](C)C(O)O[C@@H]3O[C@]4(C)CC[C@@H]1[C@]32OO4 (some centres not stated) | 26.4%
41 | C/C(=C\CCc1ccsc1)CC/C=C(\C)CCCN1CCN(CCO)CC1 | 35.9%
42 | CN1COc2ccc3ccccc3c2C1 | 96.1%
43 | Nc1c2ccccc2nc2ccccc12 (tested in a mixture with another compound) | 24.4%
44 | CCN(CC)CCCCNc1c2ccccc2[n+](C)c2c1[nH]c1ccccc12 | -47.1% (active)
45 | Cn1cc(-c2csc(-c3c[nH]c4ncccc34)n2)c2cc(F)cnc21 | 74.3%
46 | Nc1ccccc1-c1ccc([N+](=O)[O-])cc1 | 44.2%
47 | Cc1ccc(NC(=O)Nc2ccc(-c3cccnc3)cc2N2CCC(CO)CC2)cc1 | 40.1%
48 | NNC(=O)C1CC2c3ccccc3C1c1ccccc12 (configuration not stated) | 105%
49 | O=C(OC[C@H]1O[C@H](OC(=O)c2cc(O)c(O)c(OC(=O)c3cc(O)c(O)c(O)c3)c2)[C@H](OC(=O)c2cc(O)c(O)c(OC(=O)c3cc(O)c(O)c(O)c3)c2)[C@@H](OC(=O)c2cc(O)c(O)c(OC(=O)c3cc(O)c(O)c(O)c3)c2)[C@@H]1OC(=O)c1cc(O)c(O)c(OC(=O)c2cc(O)c(O)c(O)c2)c1)c1cc(O)c(O)c(OC(=O)c2cc(O)c(O)c(O)c2)c1 | 9.95% (active)
50 | NS(=O)(=O)c1ccc(NC2=C(Cl)C(=O)c3ccccc3C2=O)cc1 | 111%
51 | CCOC(=O)C1=C(COCCN)NC(C)=C(C(=O)OC)C1c1ccccc1Cl (configuration not stated) | 96.2%
52 | Cc1cc2c(C#N)n3c(c2cc1C)C(=O)C(c1ccccc1)Oc1ccccc1-3 (configuration not stated) | 14.8%

Row | SMILES | growth
53 | COC(=O)[C@]1(C(C)C)N[C@H](c2cn(-c3ccccc3)nc2-c2ccccc2)[C@@H]2C(=O)N(c3ccc(Cl)cc3)C(=O)[C@@H]21 | 106%
54 | CCOC(=O)/C(=C/c1ccccc1)C(=O)c1ccccc1 | 83%
55 | Cn1cnc([N+](=O)[O-])c1S(=O)(=O)Oc1ccc(Cl)cc1 | 94.5%
56 | O=C(/C=C/c1ccccc1Cl)c1ccc(O)cc1 | 47.4%
57 | Cn1c(=O)c2nc(SCc3ccccc3)n(C)c2n(C)c1=O | 117%
58 | COc1ccc2c(c1)nc(N)c1c3ccccc3cn21 | 79.5%
59 | O=C(/C(=C/c1cccc([N+](=O)[O-])c1)c1ccccc1)c1ccccc1 | 64.2%
60 | CCCCCCCC/C=C\CCCCCCCCOc1ccccc1CC(=O)NCC[N+]1(C)CCCC1 | 98.2%
61 | O=C(C(=O)N1CCCCC1)c1ccc(OC2OC(CO)C(O)C(O)C2O)cc1 (configuration not stated) | 125%
62 | O=NC1CC=CCC1c1ccccc1 (configuration not stated) | 122%
63 | CCC(C)(C)C(=O)O[C@H]1C[C@@H](C)C=C2C=C[C@H](C)[C@H](CC[C@@H]3C[C@@H](O)CC(=O)O3)[C@H]21 | 11.7%
64 | COc1ccc2[nH]cc(/C=C3/C(=O)Nc4ccc(F)cc43)c2c1 | 95.6%
65 | NC(=O)NN=C(C1CC1)C1CC1 | 106%
66 | CCC1=C(c2ccc(OC)cc2)C(C)(C)Oc2c1ccc(O)c2CN1CCCC1 | -44% (active)
67 | CN(C)c1ccc(/C=C\c2ccnc3ccccc23)cc1 | 61.6%
